Experimental findings from ChEMBL document CHEMBL1961873, “Compounds: GSK PKIS; Assays: Nanosyn kinase panel” (2012) are described below.

The inhibition is the change of the read-out against control, counted positive when it falls.

The structures appear in SMILES notation.

Test [1] has as its target RAC-alpha serine/threonine-protein kinase (Homo sapiens) (UniProt P31749). The conditions noted are these: at 0.1 µM.
The target is the same in test [2]. The following applies: at 1 µM.
The target of test [3] is RAC-beta serine/threonine-protein kinase (Homo sapiens) (UniProt P31751). The conditions noted are these: at 0.1 µM.
Chain of RAC-beta serine/threonine-protein kinase (Homo sapiens) (P31751 whole entry): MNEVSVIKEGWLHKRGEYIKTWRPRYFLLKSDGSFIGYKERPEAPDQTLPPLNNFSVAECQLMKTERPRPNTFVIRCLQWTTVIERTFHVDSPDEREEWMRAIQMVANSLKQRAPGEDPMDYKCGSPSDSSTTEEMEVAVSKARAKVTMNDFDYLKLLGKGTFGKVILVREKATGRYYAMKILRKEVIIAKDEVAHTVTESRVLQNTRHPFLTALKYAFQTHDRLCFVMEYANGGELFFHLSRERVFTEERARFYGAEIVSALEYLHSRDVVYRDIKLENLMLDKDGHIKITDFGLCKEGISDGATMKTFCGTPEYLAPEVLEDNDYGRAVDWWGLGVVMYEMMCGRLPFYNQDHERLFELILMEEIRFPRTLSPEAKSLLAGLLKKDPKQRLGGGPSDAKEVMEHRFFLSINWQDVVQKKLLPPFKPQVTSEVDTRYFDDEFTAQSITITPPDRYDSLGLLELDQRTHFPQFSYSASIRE
Test [4] has the same target. The following applies: at 1 µM.
Test [5] concerns the target RAC-gamma serine/threonine-protein kinase (Homo sapiens) (UniProt Q9Y243). The following applies: at 0.1 µM.
For test [6] the target is unchanged. The conditions noted are these: at 1 µM.
The target of test [7] is G protein-coupled receptor kinase 6 (Homo sapiens) (UniProt P43250). The conditions noted are these: at 0.1 µM.
Chain of G protein-coupled receptor kinase 6 (Homo sapiens) (P43250 whole entry, looked up): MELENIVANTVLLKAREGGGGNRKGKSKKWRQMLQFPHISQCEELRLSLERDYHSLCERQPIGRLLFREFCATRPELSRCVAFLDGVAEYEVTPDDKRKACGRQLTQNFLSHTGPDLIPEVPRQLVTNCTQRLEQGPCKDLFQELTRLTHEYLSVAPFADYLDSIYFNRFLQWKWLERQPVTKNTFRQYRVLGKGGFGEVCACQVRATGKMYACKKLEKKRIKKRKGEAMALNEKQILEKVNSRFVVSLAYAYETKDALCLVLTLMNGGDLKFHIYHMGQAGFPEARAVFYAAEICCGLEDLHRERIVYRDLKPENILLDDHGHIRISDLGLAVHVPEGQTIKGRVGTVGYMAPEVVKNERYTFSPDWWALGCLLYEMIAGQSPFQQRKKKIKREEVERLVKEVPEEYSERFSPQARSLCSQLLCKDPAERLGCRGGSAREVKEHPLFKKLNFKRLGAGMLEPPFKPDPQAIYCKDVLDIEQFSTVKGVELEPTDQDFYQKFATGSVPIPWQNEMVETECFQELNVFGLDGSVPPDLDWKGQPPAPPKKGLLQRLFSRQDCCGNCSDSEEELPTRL
Test [8] shares this target. The conditions noted are these: at 1 µM.
Test [9] concerns the target T1, Rhodopsin kinase GRK7 (Homo sapiens) (UniProt Q8WTQ7).
T1 sequence (whole entry): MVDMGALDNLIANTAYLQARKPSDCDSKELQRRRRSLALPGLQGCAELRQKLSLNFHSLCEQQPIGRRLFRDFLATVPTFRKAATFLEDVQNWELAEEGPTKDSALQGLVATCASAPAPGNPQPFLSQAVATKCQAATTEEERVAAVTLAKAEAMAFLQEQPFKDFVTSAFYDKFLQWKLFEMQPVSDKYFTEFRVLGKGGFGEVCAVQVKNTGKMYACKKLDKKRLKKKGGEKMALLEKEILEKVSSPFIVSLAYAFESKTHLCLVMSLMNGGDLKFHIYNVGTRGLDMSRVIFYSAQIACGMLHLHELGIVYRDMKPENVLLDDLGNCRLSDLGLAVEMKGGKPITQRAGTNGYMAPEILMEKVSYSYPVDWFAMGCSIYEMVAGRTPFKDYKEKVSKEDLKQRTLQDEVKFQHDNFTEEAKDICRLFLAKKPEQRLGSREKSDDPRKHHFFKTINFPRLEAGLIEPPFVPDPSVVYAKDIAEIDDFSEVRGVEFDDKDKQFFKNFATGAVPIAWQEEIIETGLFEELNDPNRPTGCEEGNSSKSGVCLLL
The following applies: at 0.1 µM.

The target in test [10] is T1, Rhodopsin kinase GRK7 (Homo sapiens). The following applies: at 1 µM.
In test [11] the target is Serine/threonine-protein kinase MRCK alpha (Homo sapiens) (UniProt Q5VT25). The conditions noted are these: at 0.1 µM.
Test [12] has the same target. The following applies: at 1 µM.
Test [13] addresses Serine/threonine-protein kinase MRCK beta (Homo sapiens) (UniProt Q9Y5S2). The following applies: at 0.1 µM.
For test [14] the target is unchanged. The conditions noted are these: at 1 µM.
Test [15] has as its target Ribosomal protein S6 kinase alpha-5 (Homo sapiens) (UniProt O75582). The conditions noted are these: at 0.1 µM.
Test [16] has the same target. The conditions noted are these: at 1 µM.
In test [17] the target is Ribosomal protein S6 kinase alpha-4 (Homo sapiens) (UniProt O75676). The conditions noted are these: at 0.1 µM.
Chain of Ribosomal protein S6 kinase alpha-4 (Homo sapiens) (O75676 whole entry, looked up): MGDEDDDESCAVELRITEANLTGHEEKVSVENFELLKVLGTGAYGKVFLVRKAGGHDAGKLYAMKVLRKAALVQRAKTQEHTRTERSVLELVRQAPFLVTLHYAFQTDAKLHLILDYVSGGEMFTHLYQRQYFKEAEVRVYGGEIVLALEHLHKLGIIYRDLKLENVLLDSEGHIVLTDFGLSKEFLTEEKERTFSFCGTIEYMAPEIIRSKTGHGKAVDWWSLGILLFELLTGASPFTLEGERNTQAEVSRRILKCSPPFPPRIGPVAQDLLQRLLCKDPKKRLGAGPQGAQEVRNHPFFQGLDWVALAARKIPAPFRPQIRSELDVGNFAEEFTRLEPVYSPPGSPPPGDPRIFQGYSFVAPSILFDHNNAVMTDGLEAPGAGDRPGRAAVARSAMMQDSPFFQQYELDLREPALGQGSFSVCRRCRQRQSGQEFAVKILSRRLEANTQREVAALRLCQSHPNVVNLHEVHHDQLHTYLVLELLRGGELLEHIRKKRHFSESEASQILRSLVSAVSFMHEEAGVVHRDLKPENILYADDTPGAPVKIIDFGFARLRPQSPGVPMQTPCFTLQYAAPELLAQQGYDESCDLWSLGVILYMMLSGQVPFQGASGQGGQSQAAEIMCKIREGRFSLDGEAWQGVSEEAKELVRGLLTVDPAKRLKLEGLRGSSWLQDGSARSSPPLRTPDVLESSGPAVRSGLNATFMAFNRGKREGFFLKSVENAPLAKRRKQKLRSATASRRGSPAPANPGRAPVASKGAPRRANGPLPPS
Test [18] has the same target. The following applies: at 1 µM.
The target in test [19] is Ribosomal protein S6 kinase beta-1 (Homo sapiens) (UniProt P23443). The following applies: at 0.1 µM.
Chain of Ribosomal protein S6 kinase beta-1 (Homo sapiens) (P23443 whole entry, looked up): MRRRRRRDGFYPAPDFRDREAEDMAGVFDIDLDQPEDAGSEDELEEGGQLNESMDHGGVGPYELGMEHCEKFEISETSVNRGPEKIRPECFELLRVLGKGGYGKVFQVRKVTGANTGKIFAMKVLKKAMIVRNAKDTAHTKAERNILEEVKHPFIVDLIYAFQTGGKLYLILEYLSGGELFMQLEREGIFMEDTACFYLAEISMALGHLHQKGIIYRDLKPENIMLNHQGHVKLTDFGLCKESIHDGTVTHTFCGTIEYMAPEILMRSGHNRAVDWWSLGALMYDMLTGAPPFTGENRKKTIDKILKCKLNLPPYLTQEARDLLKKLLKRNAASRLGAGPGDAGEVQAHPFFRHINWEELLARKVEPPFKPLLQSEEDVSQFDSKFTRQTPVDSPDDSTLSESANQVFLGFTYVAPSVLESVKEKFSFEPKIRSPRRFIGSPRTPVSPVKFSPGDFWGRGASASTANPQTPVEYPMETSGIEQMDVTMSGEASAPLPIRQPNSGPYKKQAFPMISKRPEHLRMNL
For test [20] the target is unchanged. The following applies: at 1 µM.

Chain of RAC-alpha serine/threonine-protein kinase (Homo sapiens) (P31749 whole entry): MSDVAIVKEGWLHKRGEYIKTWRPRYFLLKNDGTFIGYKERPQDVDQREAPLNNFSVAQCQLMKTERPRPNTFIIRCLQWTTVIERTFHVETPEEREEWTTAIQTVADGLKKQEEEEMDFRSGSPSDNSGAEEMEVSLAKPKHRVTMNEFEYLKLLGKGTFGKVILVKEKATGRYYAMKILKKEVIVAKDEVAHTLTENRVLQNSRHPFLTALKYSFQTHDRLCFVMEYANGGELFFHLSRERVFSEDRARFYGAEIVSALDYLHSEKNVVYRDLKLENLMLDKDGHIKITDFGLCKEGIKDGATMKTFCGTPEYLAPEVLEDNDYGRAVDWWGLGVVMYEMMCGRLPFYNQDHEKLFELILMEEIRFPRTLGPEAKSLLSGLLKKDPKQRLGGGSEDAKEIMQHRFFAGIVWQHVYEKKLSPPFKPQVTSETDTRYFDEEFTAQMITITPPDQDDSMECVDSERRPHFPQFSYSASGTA
Chain of RAC-gamma serine/threonine-protein kinase (Homo sapiens) (Q9Y243 whole entry): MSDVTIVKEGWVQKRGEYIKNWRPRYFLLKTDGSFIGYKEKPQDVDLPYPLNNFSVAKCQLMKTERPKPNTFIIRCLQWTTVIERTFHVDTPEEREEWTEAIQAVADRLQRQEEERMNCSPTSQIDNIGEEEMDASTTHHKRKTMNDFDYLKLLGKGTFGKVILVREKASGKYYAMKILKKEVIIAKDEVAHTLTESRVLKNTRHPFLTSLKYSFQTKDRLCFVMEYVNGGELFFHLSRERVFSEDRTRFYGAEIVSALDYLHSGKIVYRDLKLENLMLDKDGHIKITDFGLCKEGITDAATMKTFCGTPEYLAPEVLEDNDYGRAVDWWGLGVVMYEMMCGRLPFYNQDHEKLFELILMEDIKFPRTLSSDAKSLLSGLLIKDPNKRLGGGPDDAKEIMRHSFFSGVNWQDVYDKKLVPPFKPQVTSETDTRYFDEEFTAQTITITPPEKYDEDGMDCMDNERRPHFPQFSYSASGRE
Chain of Serine/threonine-protein kinase MRCK beta (Homo sapiens) (Q9Y5S2 whole entry): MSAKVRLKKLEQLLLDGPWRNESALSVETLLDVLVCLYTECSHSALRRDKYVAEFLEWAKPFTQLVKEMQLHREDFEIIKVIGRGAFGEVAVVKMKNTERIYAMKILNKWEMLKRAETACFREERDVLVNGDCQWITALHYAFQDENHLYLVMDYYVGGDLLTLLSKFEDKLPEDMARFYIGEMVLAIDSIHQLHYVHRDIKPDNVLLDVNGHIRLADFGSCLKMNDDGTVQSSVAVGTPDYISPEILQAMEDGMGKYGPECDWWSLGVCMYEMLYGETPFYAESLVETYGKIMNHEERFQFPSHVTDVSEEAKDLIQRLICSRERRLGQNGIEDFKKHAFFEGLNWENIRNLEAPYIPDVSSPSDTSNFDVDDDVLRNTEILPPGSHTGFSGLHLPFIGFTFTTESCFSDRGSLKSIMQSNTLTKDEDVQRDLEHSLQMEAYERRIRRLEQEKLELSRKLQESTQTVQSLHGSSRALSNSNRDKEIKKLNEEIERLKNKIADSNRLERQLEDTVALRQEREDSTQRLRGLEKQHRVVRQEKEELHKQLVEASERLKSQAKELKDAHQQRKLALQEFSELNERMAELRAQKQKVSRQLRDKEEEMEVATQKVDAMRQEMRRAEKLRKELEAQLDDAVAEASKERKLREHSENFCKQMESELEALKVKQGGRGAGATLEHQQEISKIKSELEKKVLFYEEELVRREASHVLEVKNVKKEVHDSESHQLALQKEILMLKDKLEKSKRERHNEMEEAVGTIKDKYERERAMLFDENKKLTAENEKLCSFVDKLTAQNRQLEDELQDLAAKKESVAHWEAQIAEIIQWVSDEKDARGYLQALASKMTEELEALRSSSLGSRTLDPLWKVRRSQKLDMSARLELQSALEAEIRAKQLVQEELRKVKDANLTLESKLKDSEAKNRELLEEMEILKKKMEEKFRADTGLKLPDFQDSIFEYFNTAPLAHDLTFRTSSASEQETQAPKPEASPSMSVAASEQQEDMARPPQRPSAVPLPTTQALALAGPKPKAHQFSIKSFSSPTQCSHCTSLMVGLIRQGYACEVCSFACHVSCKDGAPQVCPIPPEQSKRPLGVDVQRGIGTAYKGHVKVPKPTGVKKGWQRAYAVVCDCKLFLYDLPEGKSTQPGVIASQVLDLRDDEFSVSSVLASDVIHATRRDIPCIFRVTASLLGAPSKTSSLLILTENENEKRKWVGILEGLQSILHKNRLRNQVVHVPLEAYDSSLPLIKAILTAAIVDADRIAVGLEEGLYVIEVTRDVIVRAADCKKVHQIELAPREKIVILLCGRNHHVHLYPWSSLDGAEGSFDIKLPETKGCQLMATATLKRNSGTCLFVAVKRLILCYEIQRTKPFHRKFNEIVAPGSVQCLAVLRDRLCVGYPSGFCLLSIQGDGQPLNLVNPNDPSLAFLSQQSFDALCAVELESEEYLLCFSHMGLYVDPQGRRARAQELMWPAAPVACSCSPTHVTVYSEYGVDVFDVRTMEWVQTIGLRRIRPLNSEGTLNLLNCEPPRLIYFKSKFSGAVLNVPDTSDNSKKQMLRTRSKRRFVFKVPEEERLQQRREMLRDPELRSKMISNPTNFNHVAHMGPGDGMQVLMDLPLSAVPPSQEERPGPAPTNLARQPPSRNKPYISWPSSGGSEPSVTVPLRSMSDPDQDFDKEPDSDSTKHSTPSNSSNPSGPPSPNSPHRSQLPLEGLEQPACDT

With `O=C(Nc1n[nH]c2cc(-c3cc(F)ccc3F)ccc12)C1CC1`, the inhibition in [1] worked out at 0.77%; in test [2] it was 0.09%; in [3], 1.23%; in test [4], 1.89%; in test [5], 1.03%; in test [6], 2.68%. Also, the inhibition was 2.61% in test [7]; 3.76% in [8]; 1.22% in [9]; 6.2% in [10]; -0.78% in test [11]; -3.13% in test [12]. The inhibition in [13] is -0.23%; in test [14], -0.47%; in test [15] it was 1.91%; in test [16], 1.12%; in test [17], 1.8%; in test [18], 3.08%. For the same compound, the results for the inhibition in test [19] and in test [20] were 1.01% and 1.58%, respectively.
Consider `Fc1ccc(-c2c(-c3ccncc3)nc3n2CCS3)cc1`, for which the inhibition in test [1] is -3.71%; in test [2] it was -2.76%; in [3] it was -2.67%; in test [4], -1.63%; in [5], -3.31%; in [6], -0.46%. In addition, the inhibition in [7] turned out to be 5.32%; in test [8], 4.18%; in test [9], 2.86%; in test [10], 7.9%; in [11] it was 1.61%; in [12], 5.14%. For the same compound, the inhibition in test [13] was 2.15%; in test [14] it was 9.93%; in test [15] it was 3.9%; in test [16] it was 8.14%; in test [17] it was 4.42%; in [18], 8.86%. Also, the results for the inhibition in [19] and in test [20] were 0.97% and 2.52%, respectively.
On to `CCc1nccc2c1nc(-c1nonc1N)n2CC`, for which the inhibition is -0.45% in [1]; 0.43% in test [2]; 0.34% in test [3]; 1.71% in test [4]; 0.28% in test [5]; 0.55% in test [6]. Moreover, the inhibition in [7] was -0.76%; in [8], -2.13%; in test [9], -2.75%; in [10], 2.78%; in test [11], 0.8%; in test [12], 1.36%. The inhibition in test [13] came to 0.74%; in test [14], 3.39%; in test [15] it was 6.51%; in test [16], 37.7%; in test [17] it was 2.18%; in test [18] it was 19.5%. Also, the inhibition in [19] was found to be 10.5%; in test [20] it was 49.6%.
For the compound `CCS(=O)(=O)c1ccc(OC)c(Nc2ncc(-c3ccccc3Cl)o2)c1`, the inhibition in test [1] was found to be 0.85%; in [2], 0.46%; in test [3] it was 0.22%; in test [4] it was 0.16%; in [5], 0.76%; in test [6], 0.93%. The inhibition is 2.4% in [7]; -0.11% in test [8]; -1.21% in test [9]; -6.79% in test [10]; -0.23% in [11]; 1.6% in test [12]. Moreover, the inhibition in test [13] is -0.41%; in test [14], 0.3%; in test [15], 0.87%; in test [16], 3.53%; in test [17], 0.38%; in [18], 1.77%. For the same compound, the inhibition came to 0.04% in [19] and 2.73% in [20].
Take `CCc1ccc(Oc2nccc(-c3c(-c4ccc(F)cc4)ncn3C3CCNCC3)n2)cc1`: the inhibition in test [1] is 2.02%; in test [2] it was 3.72%; in test [3], 2.05%; in [4], 3.62%; in test [5], 2.08%; in test [6], 11.5%. Moreover, the inhibition amounted to 3.46% in test [7]; 4.51% in [8]; 6.57% in [9]; 7.25% in [10]; 10% in test [11]; 12% in [12]. For the same compound, the inhibition is 0.41% in test [13]; 4.65% in [14]; 2.63% in test [15]; 4.23% in [16]; 3.19% in [17]; 5.69% in test [18]. Further, the inhibition was 1.57% in test [19] and 5.93% in [20].
Regarding `O=C1Nc2ccc(I)cc2C1=Cc1cc(Br)c(O)c(Br)c1`, the inhibition in [1] was determined as 1.14%; in test [2] it was 0.96%; in test [3], 1.72%; in [4], 1.1%; in test [5], 1.78%; in test [6], 0.85%. Further, the inhibition in [7] is 4.84%; in test [8], 17.8%; in test [9], 12.1%; in [10], 15.5%; in test [11] it was 6.44%; in test [12], 3.97%. Besides, the inhibition in test [13] is -0.53%; in test [14], 1.27%; in [15] it was 1.69%; in test [16], 1.77%; in [17], 2.87%; in test [18] it was 4.68%. The inhibition in test [19] was determined as 2.06%; in test [20], 4.52%.
As for `CCS(=O)(=O)c1ccc(OC)c(Nc2ncc(-c3cccc(-c4ccccc4F)c3)o2)c1`, the inhibition is -0.24% in [1]; -0.11% in test [2]; 0.25% in test [3]; 0.43% in test [4]; 1.02% in test [5]; -0.29% in [6]. Besides, the inhibition in [7] was 1.94%; in test [8], -0.56%; in test [9] it was 0.7%; in test [10], -0.85%; in [11], -0.09%; in test [12], -0.52%. Moreover, the inhibition worked out at 0.66% in test [13]; 1.36% in [14]; 0.09% in [15]; 1.42% in [16]; 0.74% in test [17]; 1.94% in [18]. Further, the inhibition was found to be 0.15% in [19] and 1.18% in [20].
